# Source: PubChem (several laboratories)
# Furin inh: inhibitors of human furin; P09958; purified furin, fluorogenic substrate cleavage; inhibition, % at 20 µM or 30 µM; 0.061% of 220,000 active; AID 463115; in the data active means inhibition above about 25%
# HSV replic up: HSV replication enhancement; maximum fold increase; HSV replication augmentation in cells, fold increase; AID 1956; 0.005% of 220,000 active; in the data active means maximum fold increase above about 1.5; tested in PC3 cells
# p47phox inh: p47phox (human) inhibition; inhibition, % at 24.7 µM; AID 1274; P14598; p47phox/p22phox peptide binding, fluorescence polarization, 2 h; 0.53% of 220,000 active;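 active means inhibition above about 30%, limit read from the data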;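 further: 0% = p47phox with labelled peptide and 100% = labelled peptide alone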
# Wee1 degr inh: blocks degradation of human Wee1 kinase; P30291; HeLa Luc-Wee1K328M stability, luciferase luminescence; 100% = proteasome inhibitor MG132 effect; reporter increase, % at 5 µM; 1.2% of 220,000 active; AID 1321;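 active means activation above the mean of all tested compounds plus 3 SD, set per screening run, cut at about 8.8% in these data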;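 further: cells exposed to compound for 20 h before luminescence read; 0% = DMSO alone and 100% = MG132 at 30 µM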
# EP2 mod: modulators of human EP2 prostaglandin E2 receptor | EP2-expressing cells, cAMP HTRF FRET, PGE2 co-stimulation | P43116 | induction, % at 25 µM | AID 940 | 0.83% of 260,000 active;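 active means compounds whose cAMP rise, as percent of the full-agonist control response, exceeds 60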;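 further: rat C6 glioma line stably carrying human EP2 under a CMV promoter; the protocol text gives 20 µM as final concentration; 100% = response of wells given 1 µM PGE2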
# Target sequence (P43116 whole entry, looked up): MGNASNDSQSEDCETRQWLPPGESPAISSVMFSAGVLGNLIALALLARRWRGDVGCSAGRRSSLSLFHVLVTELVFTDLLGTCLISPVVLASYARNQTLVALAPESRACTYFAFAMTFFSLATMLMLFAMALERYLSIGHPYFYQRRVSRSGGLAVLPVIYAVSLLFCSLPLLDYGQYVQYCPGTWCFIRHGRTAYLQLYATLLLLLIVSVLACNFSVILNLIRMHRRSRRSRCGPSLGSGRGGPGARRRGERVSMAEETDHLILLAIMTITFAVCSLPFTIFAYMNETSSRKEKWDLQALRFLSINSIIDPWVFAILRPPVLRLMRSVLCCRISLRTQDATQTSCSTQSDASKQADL
# PGE2 EP2 inh: blocks the human prostaglandin E2 receptor EP2; P43116; C6 glioma cells expressing human EP2, cAMP TR-FRET; cells stimulated with saturating PGE2; inhibition, % at 25 µM; 0.52% of 260,000 active;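 active means percent inhibition above 40 after rounding to a whole number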;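 further: rat C6 glioma host cells with rolipram phosphodiesterase inhibitor present; the protocol text gives 20 µM as final concentration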
# Active calls of the source: *; i = inactive; ? = inconclusive; · = no result shown; ! = not active in a repeat. An excerpt weighted towards active compounds, which were near 2.8% of everything screened.
SMILES,Furin inh,HSV replic up,p47phox inh,Wee1 degr inh,EP2 mod,PGE2 EP2 inh
COC(=O)c1sc2ncccc2c1OCc1cccc(Cl)c1,-24.7,i,-14.0,1.8,51.2,6.4
COC(=O)/C=C/c1ccc2c(c1)OCO2,-26.2,i,-2.4,0.7,-2.0,1.2
Cn1c(=O)c2[nH]c(CCCCc3nc4ccccc4[nH]3)nc2n(C)c1=O,·,·,·,·,-1.1,40.6*
Clc1ccc(CSc2ncnc3c2ncn3[C@@H]2CCCCO2)cc1,·,·,·,·,-3.2,44.5*
Cc1nn(CC(=O)Nc2ccc3c(c2)oc2ccccc23)c(=O)c2ccccc12,-10.1,·,38.6*,-0.3,14.7,·
CCOC(=O)c1sc(-c2ccc(OC)cc2)cc1NC(C)=O,-41.1,i,-9.4,5.5,12.7,40.1*
COc1cccc(OC)c1C(=O)Nc1cc(C)nn1-c1nc2ccccc2[nH]1,-23.2,i,-15.8,0.7,29.1,10.1
COC(=O)c1sc(N2C(=O)C(=O)/C(=C(\O)c3ccc(OC)c(C)c3)C2c2cccnc2)nc1C (centres undefined),·,·,·,·,8.1,53.3*
CC1CCN(c2nc3c(c(=O)[nH]2)CN(Cc2cn[nH]c2-c2cccs2)CC3)CC1,·,·,·,·,-11.5,6.7
Nc1nc(N)nc(COc2ccccc2)n1,-9.1,i,-0.8,9.4*,-18.6,8.8
CN(C)CCCNc1cc(C(C)(C)C)nc2c(-c3ccc(Cl)cc3)cnn12,-26.1,i,64.9*,2.2,-16.0,5.9
CCn1c(SCC(=O)Nc2ccccc2C(F)(F)F)nc2sc3c(c2c1=O)CCC3,·,·,·,·,10.9,18.7
COc1ccc(C(=O)NCc2ccc(Cl)c(Cl)c2)cc1OC,-19.9,i,-15.5,0.3,-19.4,12.4
COc1ccc2nc(SCC(=O)N3CCNC3=O)[nH]c2c1,-13.2,i,3.7,9.0*,15.6,9.5
CS(=O)(=O)N1CCSC1c1ccco1 (centres undefined),·,·,·,·,21.9,8.5
CCS(=O)(=O)N1CCC(c2nc(C)ncc2-c2cc(C)no2)CC1,·,·,·,·,2.5,·
OC1CCN(c2c3c(nc4cc(-c5ccc(F)cc5)nn24)CCC3)CC1,-20.6,i,-12.9,-3.4,-31.8,21.6
CCOc1ccc2[nH]c(=O)c(CN(C(=O)Nc3cccc(C)c3)C3CC3)cc2c1,·,·,·,·,-44.6,9.0
C/C(=N\NC(N)=S)c1ccccc1,-13.1,i,-1.1,-1.6,-49.2,5.3
CCOC(=O)c1cc2c(ccn2C)n1Cc1ccccc1Cl,-5.5,i,-9.2,-1.2,63.3*,7.0
O=C(C1CC(c2ccc(Cl)cc2)=NO1)N1CCCC1 (centres undefined),·,·,·,·,-81.0,9.0
COc1ccc(Oc2nc(SC)nc3ccsc23)cc1,-23.4,i,40.6*,-0.5,35.0,10.9
Cc1ccccc1NC(=O)Cn1cnc2sc(C(=O)OC(C)C)c(C)c2c1=O,·,·,·,·,-3.8,13.9
O=C(CC(c1ccccc1)c1ccccc1)Nc1ccc(Cl)cn1,-6.8,i,-9.1,0.7,41.9,3.6
CCC(c1nnnn1C(C)(C)CC)N1CCN(C2CCCC2)CC1 (centres undefined),·,·,·,·,-15.2,10.9
SMILES,Furin inh,HSV replic up,p47phox inh,Wee1 degr inh,EP2 mod,PGE2 EP2 inh
CCC(c1nnnn1C1CCCC1)N(Cc1ccccc1)Cc1cc2cccc(C)c2[nH]c1=O (centres undefined),·,·,·,·,63.8*,25.3
O=C(Nc1ccccc1F)N1CCC(c2ncncc2-c2ccncc2)CC1,·,·,·,·,-0.4,·
Nc1cc(S(=O)(=O)Nc2ccc(Br)cc2)ccc1Cl,-8.9,i,-9.6,9.4*,-20.2,4.0
CC(=O)Nc1cccc(-c2csc(Nc3ncccc3C)n2)c1,·,·,·,·,-81.5,7.8
O=C(CSc1nnc2c(n1)[nH]c1ccccc12)Nc1cccc(Cl)c1,·,·,·,·,-38.7,14.1
COCCN1C(=O)c2oc3ccccc3c(=O)c2C1c1cccc(O)c1 (centres undefined),-9.5,i,-3.2,0.8,2.9,8.2
COc1cc(CC(=O)O)ccc1O,-27.4,i,-5.8,·,17.0,8.7
COc1ccc(C2(C(=O)N[C@H](Cn3nc(C4CC4)ccc3=O)C(C)C)CCCC2)cc1,·,·,·,·,-20.6,·
COc1cccc(-n2cnc3scc(-c4cccs4)c3c2=O)c1,-13.6,i,-4.6,-1.4,-38.4,14.8
Cc1ccc(NC(=S)N(Cc2cc3cc(C)ccc3[nH]c2=O)CC2CCCO2)c(C)c1 (centres undefined),·,·,·,·,23.6,10.7
Cc1onc(-c2ccccc2)c1NC(=O)N(Cc1ccccc1)C(C)C,-13.3,i,-2.7,3.3,-1.1,5.1
COc1cc(OC)cc(C(=O)Nc2ccc(NC(=O)c3ccco3)c(Cl)c2)c1,-8.4,i,2.4,9.7*,2.6,7.2
C/C(=N\NC(=O)c1[nH]c2c([N+](=O)[O-])cc(C)cc2c1-c1ccccc1)c1cccnc1,-23.2,?,35.3*,-1.0,-1.6,11.4
Cc1ccc(NC(=O)c2cc(-n3cnnc3)ccc2Cl)c(C)c1,-4.8,i,42.1*,4.5,1.4,3.6
N/C(=N\OC(=O)c1cccs1)C1(c2ccc(Cl)cc2Cl)CC1,-3.7,i,-7.6,0.5,-35.4,54.3*
CC1CCc2c(sc3ncn(C4CCN(CC(N)=O)CC4)c(=O)c23)C1 (centres undefined),·,·,·,·,-17.1,8.1
Cc1ccc(S(=O)(=O)N2CCC(C(=O)O)(c3ccccc3)CC2)cc1,·,·,·,·,19.3,43.4*
CCc1nn(CC(=O)N2CCCCC2)c(=O)c2cc3ccsc3n12,·,·,·,·,-29.2,·
CCSc1nc2ccccc2c(=O)n1Cc1ccc(F)cc1,-16.1,i,-2.5,-0.9,64.9*,7.0
C=C(C)CSc1nc2c(c(=O)n(C)c(=O)n2C)n1Cc1ccccc1Cl,·,·,·,·,73.7*,8.7
CCOC(=O)CSc1nnc(COc2ccc(Cl)cc2)n1C,·,·,·,·,-5.1,3.8
C=C(C)Cn1c(SCCC)nc2ccccc2c1=O,·,·,·,·,94.3*,13.7
CN(C)CCCOC(=O)c1ccco1,·,·,·,·,7.0,10.0
Cc1ccc(N2C(=O)c3n[nH]c(C)c3C2c2ccccn2)cc1 (centres undefined),-17.3,·,72.7*,-0.4,14.8,·
O=C(c1sc2ccccc2c1Cl)N(Cc1ccccc1Cl)C1CCS(=O)(=O)C1 (centres undefined),-15.4,i,10.2,9.4*,2.0,-0.1
c1cncc(CSc2nnc3c4c5c(sc4nc(C4CC4)n23)CCCC5)c1,·,·,·,·,9.6,8.8
CN(C)c1cccc(C(=O)N2CCc3nc(N4CCCC4)[nH]c(=O)c3C2)c1,·,·,·,·,-31.9,6.2
CC[C@H](Cn1ncc2ccccc2c1=O)NC(=O)CN1C(=O)C2C3CCC(C3)C2C1=O (some centres undefined),·,·,·,·,-13.7,·
Nc1ccc(O)c2c1C(=O)c1ccccc1C2=O,0.3,i,54.2*,0.0,-64.5,18.8
COc1ccc(C(C(=O)NC2CCCC2)N(Cc2ccc3c(c2)OCO3)C(=O)c2ccco2)cc1 (centres undefined),·,·,·,·,20.4,13.0
